Inconclusive results are not listed. Calls of active or inactive are those of the source. The call rests on the fitted dose curve; in most records, active means well fitted activation curve with a large enough effect; inconclusive means small, poorly fitted or top-dose-only effect; inactive means no such curve, though single readings can be large or run the other way.

Chain of Arylsulfatase A (Homo sapiens) (P15289 whole entry, looked up): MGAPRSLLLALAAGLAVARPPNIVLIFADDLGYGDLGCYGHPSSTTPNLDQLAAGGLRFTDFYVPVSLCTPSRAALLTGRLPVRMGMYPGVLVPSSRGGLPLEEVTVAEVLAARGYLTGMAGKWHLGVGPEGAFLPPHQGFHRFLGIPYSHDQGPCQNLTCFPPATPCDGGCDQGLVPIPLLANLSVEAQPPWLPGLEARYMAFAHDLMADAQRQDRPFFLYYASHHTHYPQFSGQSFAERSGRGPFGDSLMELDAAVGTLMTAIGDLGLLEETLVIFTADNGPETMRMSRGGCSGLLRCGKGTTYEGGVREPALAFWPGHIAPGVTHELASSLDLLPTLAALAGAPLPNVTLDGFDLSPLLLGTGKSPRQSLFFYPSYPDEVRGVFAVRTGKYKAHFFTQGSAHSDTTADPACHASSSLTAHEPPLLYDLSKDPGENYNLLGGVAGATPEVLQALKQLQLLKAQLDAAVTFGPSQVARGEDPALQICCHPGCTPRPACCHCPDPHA

This test deals with Arylsulfatase A (Homo sapiens) (UniProt P15289). Kind of test: qHTS screen for enhancers of Arylsulfatase A (ASA1): LOPAC Validation Assay (AID 720538). The note with it: ASA enzyme activity, LOPAC qHTS enhancer assay; series mostly up to 57.5 µM. The source says:
Lysosomal storage diseases (LSDs) are caused by genetic mutations in genes encoding proteins important for normal lysosomal function. In affected patients, symptoms are usually not manifested unless the mutations result in more than 90% reduction of enzymatic activity of a specific lysosomal enzyme. […] Small molecules could function as enzyme enhancement agents by binding to and stabilizing mutant misfolded proteins in the endoplasmic reticulum (ER), allowing them to evade the ER associated degradation (ERAD), and eventually reach the lysosome. Moreover, small molecules is hypothesized to be able to enhance the residual activity of deficient lysosomal enzyme by either interacting directly with the mutant enzyme or indirectly by acting in different cellular pathways; resulting to increased levels of the mutant and partially functional protein in the lysosomal compartment.
A cell based assay in 1536 well plate format was developed to evaluate activity of the lysosomal sulfatase ASA1 enzyme. ASA1 is deficient in metachromatic leukodystrophy (MLD), an LSD characterized by progressive neurodegeneration for which specific treatment is not available. Compounds that are active may therefore have some therapeutic application for this disease. This assay was used to validate the ASA1 qHTS using the Sigma LOPAC library. In this assay increase in signal = enhanced ASA1 activity. Activation is the desired outcome for this assay.
NIH Chemical Genomics Center [NCGC]
NIH Molecular Libraries Probe Centers Network [MLPCN]
Assay Submitter (PI): Gustavo Maegawa, Johns Hopkins University School of Medicine
[2] Gieselmann V, et al. Acta Paediatr Suppl. 2008; 97: 15-21
Four microliter (~8,000 cells/well) of SV40-transformed skin fibroblasts from an MLD patient (ASA-I179S) were seeded into a 1,536 solid white plate. Cells were left to adhere for 6 hrs, followed by addition of 23 nL of compounds. Cells were incubated with compounds for 48h at 37 degree C and 5% CO2. Four microliter of 1 mM pNCS substrate/lysis buffer (0.5mM pNCS final concentration) was added and incubated for 14h at room temperature. To stop the reaction, […] of 5 N of NaOH (1N NaOH final concentration) was then added and fluorescence was measured using the ViewLux plate reader (Ex=525 nm; Em=598 nm).
For the molecule `NC(N)=Nc1nc(CSCC/C(N)=N/S(N)(=O)=O)cs1`, the outcome was inactive.
The entry for `CC(=O)c1ccc(S(=O)(=O)NC(=O)NC2CCCCC2)cc1` is “inactive”.
In the case of `Clc1ccc(C(c2ccc(Cl)cc2)n2cc[n+](CC(OCc3ccc(Cl)cc3Cl)c3ccc(Cl)cc3Cl)c2)cc1` (stereo unspecified), the result was inactive.
In the case of `CC(C)(C)c1ccc(C(O)CCCN2CCC(C(O)(c3ccccc3)c3ccccc3)CC2)cc1` (stereo unspecified), the result was inactive.
`CCCCC1C(=O)N(c2ccccc2)N(c2ccccc2)C1=O`: the outcome was inactive.
Then `COC(=O)[C@@H]1[C@H]2C[C@H]3c4[nH]c5ccccc5c4CCN3C[C@@H]2CC[C@@H]1O`, with “inactive; inhibitor; fitted 2.3934 uM”; and `CC(C)OC(=O)C(C)(C)Oc1ccc(C(=O)c2ccc(Cl)cc2)cc1`, with “inactive; inhibitor; fitted 0.151 uM”.
Then `Cc1cccc(C)c1OCC(C)N` (stereo unspecified), with “inactive”.
`Clc1ccc(Cn2c(CN3CCCC3)nc3ccccc32)cc1`: the outcome was “inactive; inhibitor; fitted 0.0054 uM”.
Consider `CC(=O)O[C@]1(C(C)=O)CC[C@H]2[C@@H]3C=C(Cl)C4=CC(=O)[C@@H]5C[C@@H]5[C@]4(C)[C@H]3CC[C@@]21C`, for which the outcome was inactive.
Turning to `CCn1cc(C(=O)O)c(=O)c2ccc(C)nc21`, the result was inactive.
Then `CC/C(=C(\c1ccccc1)c1ccc(OCCN(C)C)cc1)c1ccccc1`, with “inactive; inhibitor; fitted 5.3582 uM”.
As for `CCN(CC)CCOC(=O)c1ccc(N)cc1`, the outcome was inactive.
Then `CN(C)CCC(c1ccccc1)c1ccccn1` (stereo unspecified), with “inactive”.
Then `CC1(C)CCC2=C(O1)c1ccccc1C(=O)C2=O`, with “inactive”; and `CC(C)NCC(O)COc1cccc2[nH]ccc12` (stereo unspecified), with “inactive”.
Then `CCN1CCC[C@H]1CNC(=O)c1cc(S(N)(=O)=O)ccc1OC`, with “inactive”; and `CCN(CC)C(=O)c1ccc(O)c(OC)c1`, with “inactive; inhibitor; fitted 6.012 uM”; and `C[N+](C)(C)CCCCCC[N+](C)(C)C`, with “inactive”.
On to `CC(=O)N[C@@H](CS)C(=O)O`, for which the result was inactive.
The entry for `COc1ccccc1N1CCN(CCCNc2cc(=O)n(C)c(=O)n2C)CC1` is “inactive”.
The entry for `CCCCCN(C)CCC(O)(P(=O)(O)O)P(=O)(O)O` is “inactive”; for `CC1=C(/C=C/C(C)=C/C=C/C(C)=C/C(=O)Nc2ccc(O)cc2)C(C)(C)CCC1` it is “inactive”; for `O=C1NCC2(CCN(CCc3ccccc3)CC2)O1` it is “inactive”.
The entry for `NCCS` is “inactive”; for `O=c1cc(-c2ccc(O)cc2)oc2cc(O)cc(O)c12` it is “inactive”; for `CCN(CC)CCNC(=O)c1ccc(N)cc1` it is “inactive”.
For `O=c1c(-c2ccc(O)cc2)coc2cc(O)ccc12`, the outcome was inactive.
The entry for `O=C1NC(=O)C(c2ccccc2)(c2ccccc2)N1` is “inactive”; for `O=C(O)CCc1nc(-c2ccccc2)c(-c2ccccc2)o1` it is “inactive”; for `O=C(NCCN1CCOCC1)c1ccc(Cl)cc1` it is “inactive”.

For the origin of these results see PubChem BioAssay (NCATS).
